Measurements: the supplement of paper PMC11732987, “Enantioselective OTUD7B fragment discovery through chemoproteomics screening and high-throughput optimisation” (Communications Chemistry, 2025)

Assays:
Experiment in all cases: log2 ratio of Biotin-Ahx-Ub-VS probe labelling (fragment/DMSO); higher = less target engagement (more negative = stronger competition), active = hit call of the paper (q ≤ 0.05, log2 ratio ≤ -1)
Conditions in all cases: compound concentration: 200 uM; treatment time: 3 h
[1] = target: USP34 (UniProt Q70CQ2)
USP34, sequence (Q70CQ2 whole entry, the tested form may be a part): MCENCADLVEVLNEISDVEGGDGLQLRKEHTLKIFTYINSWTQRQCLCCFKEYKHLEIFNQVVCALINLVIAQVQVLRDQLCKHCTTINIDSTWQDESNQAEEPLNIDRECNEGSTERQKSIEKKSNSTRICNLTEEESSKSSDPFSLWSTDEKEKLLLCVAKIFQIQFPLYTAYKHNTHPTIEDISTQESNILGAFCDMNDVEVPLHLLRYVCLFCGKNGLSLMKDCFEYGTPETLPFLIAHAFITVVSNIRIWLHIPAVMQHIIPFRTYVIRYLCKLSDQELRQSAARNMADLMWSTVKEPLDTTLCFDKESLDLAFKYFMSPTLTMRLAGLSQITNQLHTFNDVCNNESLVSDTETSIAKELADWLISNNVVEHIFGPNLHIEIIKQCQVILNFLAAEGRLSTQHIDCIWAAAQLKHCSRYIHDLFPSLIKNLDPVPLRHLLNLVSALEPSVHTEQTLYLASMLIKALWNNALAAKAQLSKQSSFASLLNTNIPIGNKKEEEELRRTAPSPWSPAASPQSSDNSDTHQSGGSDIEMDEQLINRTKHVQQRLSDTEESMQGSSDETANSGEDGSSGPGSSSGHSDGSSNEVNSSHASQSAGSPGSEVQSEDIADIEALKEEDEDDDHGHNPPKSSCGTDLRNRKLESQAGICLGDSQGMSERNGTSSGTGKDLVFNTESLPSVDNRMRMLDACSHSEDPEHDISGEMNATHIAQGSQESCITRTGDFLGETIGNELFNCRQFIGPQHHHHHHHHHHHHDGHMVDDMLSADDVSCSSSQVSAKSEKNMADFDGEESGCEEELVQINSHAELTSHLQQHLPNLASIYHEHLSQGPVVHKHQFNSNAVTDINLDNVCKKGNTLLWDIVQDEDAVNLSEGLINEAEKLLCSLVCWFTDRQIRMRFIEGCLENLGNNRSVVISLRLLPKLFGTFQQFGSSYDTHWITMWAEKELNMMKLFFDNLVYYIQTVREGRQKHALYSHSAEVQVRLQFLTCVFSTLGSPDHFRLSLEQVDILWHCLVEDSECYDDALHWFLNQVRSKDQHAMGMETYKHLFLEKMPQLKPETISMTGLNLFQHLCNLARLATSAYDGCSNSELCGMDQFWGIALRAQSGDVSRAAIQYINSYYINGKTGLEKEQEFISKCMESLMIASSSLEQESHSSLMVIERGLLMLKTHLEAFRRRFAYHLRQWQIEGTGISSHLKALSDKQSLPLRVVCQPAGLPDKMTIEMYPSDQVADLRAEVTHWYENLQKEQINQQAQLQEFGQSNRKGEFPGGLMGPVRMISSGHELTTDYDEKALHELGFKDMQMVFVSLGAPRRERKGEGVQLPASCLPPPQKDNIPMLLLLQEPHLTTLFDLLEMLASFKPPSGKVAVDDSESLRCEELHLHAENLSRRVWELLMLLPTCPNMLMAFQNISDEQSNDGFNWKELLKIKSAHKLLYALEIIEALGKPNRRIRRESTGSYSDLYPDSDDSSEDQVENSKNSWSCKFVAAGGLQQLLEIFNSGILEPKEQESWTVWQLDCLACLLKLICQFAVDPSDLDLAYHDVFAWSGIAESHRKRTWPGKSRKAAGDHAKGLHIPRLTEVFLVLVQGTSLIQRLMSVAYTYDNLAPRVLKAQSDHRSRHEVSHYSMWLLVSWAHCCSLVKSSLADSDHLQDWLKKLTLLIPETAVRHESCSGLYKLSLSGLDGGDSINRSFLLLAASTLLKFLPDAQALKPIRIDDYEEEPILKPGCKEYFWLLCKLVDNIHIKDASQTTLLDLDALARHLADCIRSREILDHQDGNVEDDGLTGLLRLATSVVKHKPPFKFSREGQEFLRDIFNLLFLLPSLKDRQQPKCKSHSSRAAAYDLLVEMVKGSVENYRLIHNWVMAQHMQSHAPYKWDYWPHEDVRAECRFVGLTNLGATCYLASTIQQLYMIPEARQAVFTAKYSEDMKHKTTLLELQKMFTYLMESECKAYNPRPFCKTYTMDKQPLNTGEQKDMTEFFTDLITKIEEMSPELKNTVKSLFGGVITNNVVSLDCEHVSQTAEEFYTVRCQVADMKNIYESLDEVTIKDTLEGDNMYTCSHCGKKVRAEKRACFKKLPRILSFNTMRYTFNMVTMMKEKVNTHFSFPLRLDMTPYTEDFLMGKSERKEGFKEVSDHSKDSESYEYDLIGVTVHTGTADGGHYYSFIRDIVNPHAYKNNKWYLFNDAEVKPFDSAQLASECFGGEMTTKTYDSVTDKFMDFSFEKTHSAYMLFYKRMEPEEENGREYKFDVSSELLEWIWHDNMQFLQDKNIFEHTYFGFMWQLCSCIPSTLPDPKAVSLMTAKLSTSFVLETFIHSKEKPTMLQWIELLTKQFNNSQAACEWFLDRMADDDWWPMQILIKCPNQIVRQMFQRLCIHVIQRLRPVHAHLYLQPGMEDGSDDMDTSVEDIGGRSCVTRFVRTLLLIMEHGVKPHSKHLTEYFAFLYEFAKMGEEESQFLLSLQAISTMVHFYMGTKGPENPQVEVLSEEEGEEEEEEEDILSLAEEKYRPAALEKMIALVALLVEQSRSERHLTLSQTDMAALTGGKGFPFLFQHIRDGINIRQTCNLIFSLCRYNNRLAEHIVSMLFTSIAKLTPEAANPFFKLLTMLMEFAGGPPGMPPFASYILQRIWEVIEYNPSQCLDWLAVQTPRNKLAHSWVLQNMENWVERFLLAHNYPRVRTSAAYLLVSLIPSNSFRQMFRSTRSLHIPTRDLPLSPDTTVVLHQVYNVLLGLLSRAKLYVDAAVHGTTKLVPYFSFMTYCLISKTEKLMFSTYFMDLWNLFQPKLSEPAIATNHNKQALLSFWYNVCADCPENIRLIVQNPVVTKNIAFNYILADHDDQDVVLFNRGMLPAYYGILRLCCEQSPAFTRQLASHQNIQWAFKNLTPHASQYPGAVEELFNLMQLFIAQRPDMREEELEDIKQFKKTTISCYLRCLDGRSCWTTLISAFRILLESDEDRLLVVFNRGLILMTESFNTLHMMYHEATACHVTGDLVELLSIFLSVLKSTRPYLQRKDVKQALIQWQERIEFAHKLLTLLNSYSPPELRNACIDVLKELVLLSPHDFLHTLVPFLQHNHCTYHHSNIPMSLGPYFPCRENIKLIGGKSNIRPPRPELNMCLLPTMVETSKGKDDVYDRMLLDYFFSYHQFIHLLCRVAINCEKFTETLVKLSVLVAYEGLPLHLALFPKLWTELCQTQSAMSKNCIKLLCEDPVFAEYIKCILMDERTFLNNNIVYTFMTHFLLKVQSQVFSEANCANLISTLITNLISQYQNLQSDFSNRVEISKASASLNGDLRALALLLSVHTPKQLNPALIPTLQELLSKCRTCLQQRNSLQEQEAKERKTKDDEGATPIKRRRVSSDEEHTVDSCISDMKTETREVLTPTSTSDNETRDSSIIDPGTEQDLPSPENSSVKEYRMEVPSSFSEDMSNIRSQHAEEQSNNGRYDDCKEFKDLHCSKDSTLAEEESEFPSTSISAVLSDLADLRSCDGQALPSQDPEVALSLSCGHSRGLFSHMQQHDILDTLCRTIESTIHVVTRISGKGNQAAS
In short: (§1)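 The table lists average log2 ratios of fragment over vehicle, from an unpaired t-test on global-median-normalised Spectronaut label-free quantities. Proteins with ≥2 unique peptides were used. Samples were HEK293T lysate (495 µg) treated in triplicate with fragment at 200 µM or vehicle for 3 h, then with Biotin-Ahx-Ub-VS (0.5 µM final) for 1 h, with labelled DUBs NeutrAvidin-enriched and run by diaPASEF LC-MS/MS.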

[2] = target: T1, USP36 (UniProt Q9P275)
T1 sequence (whole entry): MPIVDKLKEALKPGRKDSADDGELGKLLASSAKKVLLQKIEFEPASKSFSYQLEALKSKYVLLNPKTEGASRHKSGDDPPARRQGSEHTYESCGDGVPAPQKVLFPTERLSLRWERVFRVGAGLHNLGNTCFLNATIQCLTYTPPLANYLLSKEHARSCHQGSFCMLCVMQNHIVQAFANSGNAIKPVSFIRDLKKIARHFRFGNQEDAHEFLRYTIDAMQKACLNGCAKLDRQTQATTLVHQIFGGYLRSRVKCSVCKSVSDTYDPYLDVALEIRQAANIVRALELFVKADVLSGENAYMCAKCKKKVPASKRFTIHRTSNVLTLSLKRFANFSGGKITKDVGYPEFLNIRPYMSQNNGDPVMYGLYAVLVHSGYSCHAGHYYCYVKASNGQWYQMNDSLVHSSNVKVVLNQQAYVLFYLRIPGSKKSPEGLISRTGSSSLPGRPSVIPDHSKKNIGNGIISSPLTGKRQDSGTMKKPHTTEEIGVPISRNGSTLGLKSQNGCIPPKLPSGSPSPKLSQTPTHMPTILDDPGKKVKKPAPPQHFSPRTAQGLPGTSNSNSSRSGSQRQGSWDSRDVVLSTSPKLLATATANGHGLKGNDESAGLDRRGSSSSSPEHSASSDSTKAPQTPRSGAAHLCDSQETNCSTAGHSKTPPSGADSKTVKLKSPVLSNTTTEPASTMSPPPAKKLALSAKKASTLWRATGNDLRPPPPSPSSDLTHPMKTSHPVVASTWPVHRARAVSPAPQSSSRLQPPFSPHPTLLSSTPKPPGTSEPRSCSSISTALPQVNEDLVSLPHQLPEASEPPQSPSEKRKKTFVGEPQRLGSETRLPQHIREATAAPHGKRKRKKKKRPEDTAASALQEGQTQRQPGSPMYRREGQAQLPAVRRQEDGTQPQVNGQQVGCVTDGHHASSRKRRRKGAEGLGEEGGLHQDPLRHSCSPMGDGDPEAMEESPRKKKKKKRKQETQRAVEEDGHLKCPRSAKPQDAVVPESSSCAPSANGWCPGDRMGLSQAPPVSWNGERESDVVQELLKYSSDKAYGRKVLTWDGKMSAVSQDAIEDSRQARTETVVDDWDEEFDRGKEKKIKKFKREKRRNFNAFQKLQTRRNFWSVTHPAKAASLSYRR
In short: as §1

[3] = target: T2, USP38 (UniProt Q8NB14)
T2 sequence (whole entry): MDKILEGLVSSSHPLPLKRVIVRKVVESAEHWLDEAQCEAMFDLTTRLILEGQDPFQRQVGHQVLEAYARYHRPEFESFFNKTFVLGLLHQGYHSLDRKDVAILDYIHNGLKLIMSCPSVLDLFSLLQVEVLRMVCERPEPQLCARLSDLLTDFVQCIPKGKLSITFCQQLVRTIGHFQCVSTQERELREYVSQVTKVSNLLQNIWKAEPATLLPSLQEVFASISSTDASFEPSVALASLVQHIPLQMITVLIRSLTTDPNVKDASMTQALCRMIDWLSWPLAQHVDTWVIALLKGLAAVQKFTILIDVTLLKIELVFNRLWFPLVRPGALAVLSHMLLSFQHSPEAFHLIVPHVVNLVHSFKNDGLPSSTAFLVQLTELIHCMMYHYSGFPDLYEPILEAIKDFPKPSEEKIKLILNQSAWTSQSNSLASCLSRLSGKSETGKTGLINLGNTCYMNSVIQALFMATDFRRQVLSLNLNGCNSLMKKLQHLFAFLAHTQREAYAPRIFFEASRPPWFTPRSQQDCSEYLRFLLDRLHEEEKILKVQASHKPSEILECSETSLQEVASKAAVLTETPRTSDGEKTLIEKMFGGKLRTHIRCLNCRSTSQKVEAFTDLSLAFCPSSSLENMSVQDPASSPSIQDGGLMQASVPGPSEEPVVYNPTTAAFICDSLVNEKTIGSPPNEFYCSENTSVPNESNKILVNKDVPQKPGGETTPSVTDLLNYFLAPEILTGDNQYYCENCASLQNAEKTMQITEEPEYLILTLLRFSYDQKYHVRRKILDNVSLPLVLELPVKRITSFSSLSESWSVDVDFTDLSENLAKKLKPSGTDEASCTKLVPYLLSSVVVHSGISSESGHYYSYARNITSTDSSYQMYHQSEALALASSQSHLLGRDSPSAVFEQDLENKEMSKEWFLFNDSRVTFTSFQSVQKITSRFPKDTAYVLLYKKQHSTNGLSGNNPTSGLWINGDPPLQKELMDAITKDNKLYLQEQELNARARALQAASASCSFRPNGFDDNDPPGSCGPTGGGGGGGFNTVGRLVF
In short: as §1

[4] = target: T3, USP39 (UniProt Q53GS9)
T3 sequence (whole entry): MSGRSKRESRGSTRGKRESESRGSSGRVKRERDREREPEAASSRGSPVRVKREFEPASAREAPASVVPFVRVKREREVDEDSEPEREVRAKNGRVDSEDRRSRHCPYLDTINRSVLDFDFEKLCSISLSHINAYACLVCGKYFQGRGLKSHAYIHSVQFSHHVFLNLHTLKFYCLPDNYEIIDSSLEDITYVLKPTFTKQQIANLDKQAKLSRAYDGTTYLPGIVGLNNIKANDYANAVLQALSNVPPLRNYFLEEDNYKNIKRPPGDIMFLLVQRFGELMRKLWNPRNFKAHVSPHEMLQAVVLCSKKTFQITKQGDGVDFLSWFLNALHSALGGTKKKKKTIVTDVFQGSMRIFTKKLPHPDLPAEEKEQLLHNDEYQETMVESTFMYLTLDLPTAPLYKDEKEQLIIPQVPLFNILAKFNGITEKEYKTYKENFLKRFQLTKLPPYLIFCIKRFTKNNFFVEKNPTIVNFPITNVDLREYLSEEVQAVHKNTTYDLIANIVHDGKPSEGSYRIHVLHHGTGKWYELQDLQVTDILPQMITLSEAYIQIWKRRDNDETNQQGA
In short: as §1

[5] = target: T4, USP4 (UniProt Q13107)
T4 sequence (whole entry): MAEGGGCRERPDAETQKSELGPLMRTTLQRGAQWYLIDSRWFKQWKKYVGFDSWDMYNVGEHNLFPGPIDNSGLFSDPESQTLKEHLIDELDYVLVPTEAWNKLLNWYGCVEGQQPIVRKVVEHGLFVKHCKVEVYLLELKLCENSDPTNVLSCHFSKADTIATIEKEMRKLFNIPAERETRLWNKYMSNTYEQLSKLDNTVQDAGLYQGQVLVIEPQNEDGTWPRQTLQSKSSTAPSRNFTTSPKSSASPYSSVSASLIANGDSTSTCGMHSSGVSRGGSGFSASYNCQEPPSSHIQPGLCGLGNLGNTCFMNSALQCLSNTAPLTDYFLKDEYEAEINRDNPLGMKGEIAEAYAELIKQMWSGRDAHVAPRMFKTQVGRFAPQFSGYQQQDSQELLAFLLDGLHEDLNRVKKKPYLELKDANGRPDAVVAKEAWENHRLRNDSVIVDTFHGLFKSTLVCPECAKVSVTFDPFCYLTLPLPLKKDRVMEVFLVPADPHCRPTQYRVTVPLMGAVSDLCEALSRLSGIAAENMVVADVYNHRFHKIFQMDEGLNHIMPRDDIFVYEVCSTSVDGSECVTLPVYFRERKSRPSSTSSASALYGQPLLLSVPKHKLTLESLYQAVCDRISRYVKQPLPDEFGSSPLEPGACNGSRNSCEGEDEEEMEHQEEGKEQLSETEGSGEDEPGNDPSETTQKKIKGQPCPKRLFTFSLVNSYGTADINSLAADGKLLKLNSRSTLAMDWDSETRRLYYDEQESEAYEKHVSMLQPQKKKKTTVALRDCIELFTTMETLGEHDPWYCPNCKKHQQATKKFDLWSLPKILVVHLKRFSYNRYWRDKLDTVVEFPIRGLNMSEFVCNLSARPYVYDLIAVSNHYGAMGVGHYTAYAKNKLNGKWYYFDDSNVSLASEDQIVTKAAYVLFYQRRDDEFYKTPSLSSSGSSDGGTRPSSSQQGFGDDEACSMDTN
In short: as §1

Measured: log2 ratio of Biotin-Ahx-Ub-VS probe labelling

O=C(CCl)Nc1cccc(C(=O)N2CCSCC2)c1
inactive: [1] -0.185 | [2] 0.0297 | [3] -0.0941 | [4] 0.29 | [5] -0.272
